Data on 1 sequence can be found in article PMC7862700, “An all-to-all approach to the identification of sequence-specific readers for epigenetic DNA modifications on cytosine”.

Assay in all cases: DAPPL (digital affinity profiling via proximity ligation, sequencing); 10 mM Tris-HCl pH 7.5, 50 mM NaCl, 1 mM DTT, 4% glycerol, room temperature, 30 min; GST-TFs on glutathione beads, 16-mer random dsDNA library, 0.1% formaldehyde crosslink after washing; high values mean tight binding
The target of experiment [1] is T1, FLI1 (Homo sapiens, UniProt Q01543 1-452).
T1 sequence: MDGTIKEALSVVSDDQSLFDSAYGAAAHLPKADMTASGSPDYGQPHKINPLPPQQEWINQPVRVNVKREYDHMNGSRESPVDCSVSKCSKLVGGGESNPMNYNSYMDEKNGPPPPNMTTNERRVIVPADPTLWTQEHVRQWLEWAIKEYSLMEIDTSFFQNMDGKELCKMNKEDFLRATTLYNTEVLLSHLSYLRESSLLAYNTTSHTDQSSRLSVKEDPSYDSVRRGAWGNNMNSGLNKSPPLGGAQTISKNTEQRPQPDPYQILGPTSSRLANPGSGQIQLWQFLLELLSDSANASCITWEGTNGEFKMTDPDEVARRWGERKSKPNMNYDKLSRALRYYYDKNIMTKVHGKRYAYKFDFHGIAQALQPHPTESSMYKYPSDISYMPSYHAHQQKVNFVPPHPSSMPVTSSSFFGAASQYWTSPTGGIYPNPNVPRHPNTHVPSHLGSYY
The settings on record: protein: recombinant; tags: N-terminal GST; dsDNA, one strand shown. The method, boiled down: (§1)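 Sequencing on an Illumina NextSeq500 followed washing, crosslinking with 0.1% formaldehyde, proximity ligation (BsaI/T4 ligase, 1 h, 37 °C) and PCR amplification of pools that had been incubated for 30 min at room temperature with 200 nmole of a random double-stranded 16-mer DNA library in Tris/NaCl/DTT/glycerol buffer. Each pool held DNA-barcoded human transcription factors, expressed in yeast as GST fusions and captured on glutathione beads, plus a tag-only sample. Binding signal is a hexamer's read frequency for a factor divided by its frequency in the tag-only sample.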

Experiment [2] has as its target T2, ELK1 (Homo sapiens, UniProt P19419 1-428).
T2 sequence: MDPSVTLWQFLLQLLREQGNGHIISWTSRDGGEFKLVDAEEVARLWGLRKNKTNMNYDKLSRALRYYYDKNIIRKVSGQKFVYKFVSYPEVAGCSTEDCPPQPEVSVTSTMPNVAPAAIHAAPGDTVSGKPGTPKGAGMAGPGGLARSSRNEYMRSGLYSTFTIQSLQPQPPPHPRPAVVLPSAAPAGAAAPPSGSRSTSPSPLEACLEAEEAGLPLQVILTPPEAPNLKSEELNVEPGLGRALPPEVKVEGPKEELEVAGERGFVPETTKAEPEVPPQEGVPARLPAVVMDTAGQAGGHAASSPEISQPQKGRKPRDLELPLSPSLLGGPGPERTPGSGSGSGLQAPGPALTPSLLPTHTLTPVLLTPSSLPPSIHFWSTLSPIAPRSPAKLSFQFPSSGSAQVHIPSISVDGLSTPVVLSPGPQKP
The settings on record: protein: recombinant; tags: N-terminal GST; dsDNA, one strand shown. The method, boiled down:
as §1

For experiment [3], the target named is T3, GABPA (Homo sapiens, UniProt Q06546 1-454).
T3 sequence: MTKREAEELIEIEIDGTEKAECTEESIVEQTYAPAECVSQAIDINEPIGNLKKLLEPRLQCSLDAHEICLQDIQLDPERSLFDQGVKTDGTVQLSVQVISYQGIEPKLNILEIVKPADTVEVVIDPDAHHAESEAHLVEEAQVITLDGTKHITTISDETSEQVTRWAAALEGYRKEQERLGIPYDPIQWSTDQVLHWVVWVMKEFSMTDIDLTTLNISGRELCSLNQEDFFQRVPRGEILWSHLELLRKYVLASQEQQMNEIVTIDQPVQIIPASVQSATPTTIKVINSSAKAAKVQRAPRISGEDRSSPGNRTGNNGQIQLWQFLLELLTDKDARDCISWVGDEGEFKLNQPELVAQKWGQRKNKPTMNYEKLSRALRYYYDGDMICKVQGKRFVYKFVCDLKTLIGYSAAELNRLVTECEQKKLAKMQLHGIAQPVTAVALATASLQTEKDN
The settings on record: protein: recombinant; tags: N-terminal GST; dsDNA, one strand shown. The method, boiled down: as §1

For experiment [4], the target named is T4, ERG (Homo sapiens, UniProt P11308 1-479).
T4 sequence: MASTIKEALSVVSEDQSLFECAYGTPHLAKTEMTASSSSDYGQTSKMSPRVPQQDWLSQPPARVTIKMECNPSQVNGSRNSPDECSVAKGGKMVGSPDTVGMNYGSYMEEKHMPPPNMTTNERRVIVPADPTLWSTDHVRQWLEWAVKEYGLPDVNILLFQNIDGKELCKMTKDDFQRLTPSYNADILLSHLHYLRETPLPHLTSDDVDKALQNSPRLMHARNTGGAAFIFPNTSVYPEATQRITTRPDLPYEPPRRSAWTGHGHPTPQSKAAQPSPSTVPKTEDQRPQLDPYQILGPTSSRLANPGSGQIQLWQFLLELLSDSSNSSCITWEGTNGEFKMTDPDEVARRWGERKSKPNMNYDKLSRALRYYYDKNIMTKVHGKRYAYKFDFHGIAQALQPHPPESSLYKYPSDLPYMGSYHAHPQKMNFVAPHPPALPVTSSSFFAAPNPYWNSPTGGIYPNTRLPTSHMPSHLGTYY
The settings on record: protein: recombinant; tags: N-terminal GST; dsDNA, one strand shown. The method, boiled down: as §1

In experiment [5] the target is ELF1 (Homo sapiens, UniProt P32519 1-619). Conditions: protein: recombinant; tags: N-terminal GST; dsDNA, one strand shown. The method, boiled down: as §1
ELF1, sequence (P32519 whole entry): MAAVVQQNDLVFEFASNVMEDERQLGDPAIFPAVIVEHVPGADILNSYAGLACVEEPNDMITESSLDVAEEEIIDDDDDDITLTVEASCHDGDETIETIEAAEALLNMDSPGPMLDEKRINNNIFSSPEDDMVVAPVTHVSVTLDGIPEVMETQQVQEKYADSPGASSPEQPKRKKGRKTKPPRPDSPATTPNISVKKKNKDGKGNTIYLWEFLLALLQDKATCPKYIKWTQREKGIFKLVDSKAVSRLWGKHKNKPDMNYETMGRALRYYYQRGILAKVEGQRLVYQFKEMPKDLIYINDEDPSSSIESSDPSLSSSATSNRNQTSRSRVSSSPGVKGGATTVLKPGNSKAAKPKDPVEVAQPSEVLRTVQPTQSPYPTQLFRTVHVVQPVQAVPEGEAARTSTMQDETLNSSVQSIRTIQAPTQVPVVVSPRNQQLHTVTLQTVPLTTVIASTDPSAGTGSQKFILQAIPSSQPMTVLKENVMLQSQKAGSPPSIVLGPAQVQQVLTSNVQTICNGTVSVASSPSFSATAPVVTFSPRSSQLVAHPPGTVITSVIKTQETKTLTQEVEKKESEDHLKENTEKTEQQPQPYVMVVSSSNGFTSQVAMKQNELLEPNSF
For experiment [6], the target named is T5, EHF (Homo sapiens, UniProt Q9NZC4 1-300).
T5 sequence: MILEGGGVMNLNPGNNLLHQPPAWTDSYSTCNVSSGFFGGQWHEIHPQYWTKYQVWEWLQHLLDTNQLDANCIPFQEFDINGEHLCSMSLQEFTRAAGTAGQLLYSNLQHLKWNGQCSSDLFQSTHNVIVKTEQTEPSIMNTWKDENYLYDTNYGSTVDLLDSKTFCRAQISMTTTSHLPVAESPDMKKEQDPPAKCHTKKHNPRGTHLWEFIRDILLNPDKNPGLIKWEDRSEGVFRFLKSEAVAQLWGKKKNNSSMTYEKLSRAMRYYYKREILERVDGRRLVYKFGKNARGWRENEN
The settings on record: protein: recombinant; tags: N-terminal GST; dsDNA, one strand shown. The method, boiled down: as §1

Experiment [7] has as its target SPI1 (Homo sapiens, UniProt P17947 1-270). Conditions: protein: recombinant; tags: N-terminal GST; dsDNA, one strand shown. The method, boiled down: as §1
Experiment [8] addresses SPIB (Homo sapiens, UniProt Q01892 1-262). The settings on record: protein: recombinant; tags: N-terminal GST; dsDNA, one strand shown. The method, boiled down: as §1
The target in experiment [9] is T6, FEV (Homo sapiens, UniProt Q99581 1-238).
T6 sequence: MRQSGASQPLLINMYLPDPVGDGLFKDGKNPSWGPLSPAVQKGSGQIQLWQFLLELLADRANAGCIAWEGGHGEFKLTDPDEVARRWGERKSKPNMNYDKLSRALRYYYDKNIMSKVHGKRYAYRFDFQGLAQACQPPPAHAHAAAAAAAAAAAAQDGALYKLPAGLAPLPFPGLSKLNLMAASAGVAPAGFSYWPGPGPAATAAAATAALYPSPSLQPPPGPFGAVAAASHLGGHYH
Conditions: protein: recombinant; tags: N-terminal GST; dsDNA, one strand shown. The method, boiled down: as §1

The target in experiment [10] is ETV5 (Homo sapiens, UniProt P41161 1-510). The settings on record: protein: recombinant; tags: N-terminal GST; dsDNA, one strand shown. The method, boiled down: as §1
ETV5, sequence (P41161 whole entry): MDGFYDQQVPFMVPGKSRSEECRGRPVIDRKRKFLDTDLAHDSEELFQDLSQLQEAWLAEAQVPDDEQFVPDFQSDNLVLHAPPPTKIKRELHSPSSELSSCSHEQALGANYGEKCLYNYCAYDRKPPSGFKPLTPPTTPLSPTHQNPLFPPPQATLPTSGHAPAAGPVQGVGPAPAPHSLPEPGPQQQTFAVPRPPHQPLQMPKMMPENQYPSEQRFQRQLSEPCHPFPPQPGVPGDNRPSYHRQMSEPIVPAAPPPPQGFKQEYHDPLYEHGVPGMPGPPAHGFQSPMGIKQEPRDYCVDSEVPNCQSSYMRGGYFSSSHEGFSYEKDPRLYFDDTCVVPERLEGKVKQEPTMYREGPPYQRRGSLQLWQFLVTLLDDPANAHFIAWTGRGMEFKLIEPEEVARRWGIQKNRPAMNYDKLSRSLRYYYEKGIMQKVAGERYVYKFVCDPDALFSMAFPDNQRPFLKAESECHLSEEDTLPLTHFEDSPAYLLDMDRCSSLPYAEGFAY
Experiment [11] deals with HSF1 (Homo sapiens, UniProt Q00613 1-529). Conditions: protein: recombinant; tags: N-terminal GST; chain copies: 3; dsDNA, one strand shown. The method, boiled down:
as §1

The target in experiment [12] is T7, SPIC (Homo sapiens, UniProt Q8N5J4 1-248).
T7 sequence: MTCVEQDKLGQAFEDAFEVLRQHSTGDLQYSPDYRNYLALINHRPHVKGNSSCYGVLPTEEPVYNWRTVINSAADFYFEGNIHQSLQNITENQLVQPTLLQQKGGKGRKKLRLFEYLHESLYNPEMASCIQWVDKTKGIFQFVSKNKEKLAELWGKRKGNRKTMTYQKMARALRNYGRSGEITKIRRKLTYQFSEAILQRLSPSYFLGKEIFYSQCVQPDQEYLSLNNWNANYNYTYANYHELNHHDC
Conditions: protein: recombinant; tags: N-terminal GST; dsDNA, one strand shown. The method, boiled down: as §1

The target in experiment [13] is ELF4 (Homo sapiens, UniProt Q99607 1-663). Conditions: protein: recombinant; tags: N-terminal GST; dsDNA, one strand shown. The method, boiled down: as §1
ELF4, sequence (Q99607 whole entry): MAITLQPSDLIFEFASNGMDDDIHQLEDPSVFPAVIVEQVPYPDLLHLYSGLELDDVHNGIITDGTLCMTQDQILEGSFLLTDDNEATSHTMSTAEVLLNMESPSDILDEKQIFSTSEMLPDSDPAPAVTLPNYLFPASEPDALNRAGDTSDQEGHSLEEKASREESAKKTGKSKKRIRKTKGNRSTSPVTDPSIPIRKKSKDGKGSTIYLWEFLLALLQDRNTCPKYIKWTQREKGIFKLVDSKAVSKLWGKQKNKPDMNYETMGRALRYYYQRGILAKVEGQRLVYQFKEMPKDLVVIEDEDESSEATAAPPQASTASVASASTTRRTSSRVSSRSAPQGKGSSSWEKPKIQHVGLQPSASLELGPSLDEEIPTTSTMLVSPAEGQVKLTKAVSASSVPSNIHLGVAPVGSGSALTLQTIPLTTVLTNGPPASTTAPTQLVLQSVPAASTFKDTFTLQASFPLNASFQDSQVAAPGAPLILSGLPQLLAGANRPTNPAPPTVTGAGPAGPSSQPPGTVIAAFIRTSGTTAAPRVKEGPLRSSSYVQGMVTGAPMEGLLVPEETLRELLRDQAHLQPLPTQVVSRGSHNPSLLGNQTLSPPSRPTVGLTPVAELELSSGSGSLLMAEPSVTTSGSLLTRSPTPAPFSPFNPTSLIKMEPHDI
For experiment [14], the target named is T8, ELK4 (Homo sapiens, UniProt P28324-2 1-405).
T8 sequence: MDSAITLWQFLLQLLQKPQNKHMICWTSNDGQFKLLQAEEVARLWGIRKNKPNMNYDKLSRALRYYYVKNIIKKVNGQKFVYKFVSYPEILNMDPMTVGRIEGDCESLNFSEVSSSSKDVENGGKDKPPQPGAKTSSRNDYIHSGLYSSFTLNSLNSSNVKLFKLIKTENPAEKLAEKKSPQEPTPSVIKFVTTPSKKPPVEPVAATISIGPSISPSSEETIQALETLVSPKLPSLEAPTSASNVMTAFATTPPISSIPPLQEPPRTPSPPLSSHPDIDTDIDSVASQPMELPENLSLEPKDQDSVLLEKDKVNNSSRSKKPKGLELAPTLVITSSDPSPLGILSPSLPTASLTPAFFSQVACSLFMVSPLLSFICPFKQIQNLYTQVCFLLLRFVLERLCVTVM
Conditions: protein: recombinant; tags: N-terminal GST; dsDNA, one strand shown. The method, boiled down:
as §1

The target in experiment [15] is T9, ETV2 (Homo sapiens, UniProt O00321 1-342).
T9 sequence: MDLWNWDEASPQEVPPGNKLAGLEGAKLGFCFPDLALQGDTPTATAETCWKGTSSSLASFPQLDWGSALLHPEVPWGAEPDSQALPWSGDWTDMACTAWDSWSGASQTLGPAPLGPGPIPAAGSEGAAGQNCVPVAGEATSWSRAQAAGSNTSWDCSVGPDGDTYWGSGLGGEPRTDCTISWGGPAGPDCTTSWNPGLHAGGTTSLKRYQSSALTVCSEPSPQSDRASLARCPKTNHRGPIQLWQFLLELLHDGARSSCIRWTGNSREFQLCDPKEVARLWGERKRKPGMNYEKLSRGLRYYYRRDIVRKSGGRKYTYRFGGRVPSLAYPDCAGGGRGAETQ
Conditions: protein: recombinant; tags: N-terminal GST; dsDNA, one strand shown. The method, boiled down:
as §1

Experiment [16] concerns the target T10, ELF3 (Homo sapiens, UniProt P78545 1-371).
T10 sequence: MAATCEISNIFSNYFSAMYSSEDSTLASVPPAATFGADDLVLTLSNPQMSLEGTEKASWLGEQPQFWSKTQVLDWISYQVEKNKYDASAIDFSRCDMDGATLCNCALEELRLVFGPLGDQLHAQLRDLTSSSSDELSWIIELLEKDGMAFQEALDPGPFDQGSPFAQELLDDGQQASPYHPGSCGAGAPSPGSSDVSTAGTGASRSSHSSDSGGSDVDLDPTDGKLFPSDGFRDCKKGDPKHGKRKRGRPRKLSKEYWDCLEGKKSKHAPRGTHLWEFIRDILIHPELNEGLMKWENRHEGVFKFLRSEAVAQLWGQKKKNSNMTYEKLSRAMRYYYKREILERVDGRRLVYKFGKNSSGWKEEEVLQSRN
Conditions: protein: recombinant; tags: N-terminal GST; dsDNA, one strand shown. The method, boiled down:
as §1

The target of experiment [17] is CRX (Homo sapiens, UniProt O43186 1-299). The settings on record: protein: recombinant; tags: N-terminal GST; dsDNA, one strand shown. The method, boiled down: as §1
CRX, sequence (O43186 whole entry): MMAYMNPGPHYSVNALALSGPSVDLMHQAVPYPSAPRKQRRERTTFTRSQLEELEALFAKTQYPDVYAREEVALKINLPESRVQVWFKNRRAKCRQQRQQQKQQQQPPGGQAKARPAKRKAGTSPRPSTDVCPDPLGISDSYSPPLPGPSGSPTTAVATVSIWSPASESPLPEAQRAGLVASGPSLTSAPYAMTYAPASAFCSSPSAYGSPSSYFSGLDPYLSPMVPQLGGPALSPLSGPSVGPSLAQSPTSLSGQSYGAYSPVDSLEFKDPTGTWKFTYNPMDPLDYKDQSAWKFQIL
Experiment [18] deals with ETV1 (Homo sapiens, UniProt P50549 1-477). Conditions: protein: recombinant; tags: N-terminal GST; dsDNA, one strand shown. The method, boiled down: as §1
ETV1, sequence (P50549 whole entry): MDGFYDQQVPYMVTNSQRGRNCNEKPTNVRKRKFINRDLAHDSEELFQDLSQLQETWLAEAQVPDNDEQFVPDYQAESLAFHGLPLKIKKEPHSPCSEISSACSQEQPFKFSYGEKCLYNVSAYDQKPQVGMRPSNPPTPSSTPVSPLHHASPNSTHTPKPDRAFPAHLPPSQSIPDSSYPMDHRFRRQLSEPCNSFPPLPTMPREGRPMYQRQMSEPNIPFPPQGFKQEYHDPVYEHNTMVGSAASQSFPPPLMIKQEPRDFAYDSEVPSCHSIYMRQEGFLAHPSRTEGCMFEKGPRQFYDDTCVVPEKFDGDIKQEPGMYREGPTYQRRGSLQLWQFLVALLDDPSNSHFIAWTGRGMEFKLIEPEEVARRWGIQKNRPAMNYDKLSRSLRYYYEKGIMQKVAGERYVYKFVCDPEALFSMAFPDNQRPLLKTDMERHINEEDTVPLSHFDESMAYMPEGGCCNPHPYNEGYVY

HSF1, sequence (Q00613 whole entry): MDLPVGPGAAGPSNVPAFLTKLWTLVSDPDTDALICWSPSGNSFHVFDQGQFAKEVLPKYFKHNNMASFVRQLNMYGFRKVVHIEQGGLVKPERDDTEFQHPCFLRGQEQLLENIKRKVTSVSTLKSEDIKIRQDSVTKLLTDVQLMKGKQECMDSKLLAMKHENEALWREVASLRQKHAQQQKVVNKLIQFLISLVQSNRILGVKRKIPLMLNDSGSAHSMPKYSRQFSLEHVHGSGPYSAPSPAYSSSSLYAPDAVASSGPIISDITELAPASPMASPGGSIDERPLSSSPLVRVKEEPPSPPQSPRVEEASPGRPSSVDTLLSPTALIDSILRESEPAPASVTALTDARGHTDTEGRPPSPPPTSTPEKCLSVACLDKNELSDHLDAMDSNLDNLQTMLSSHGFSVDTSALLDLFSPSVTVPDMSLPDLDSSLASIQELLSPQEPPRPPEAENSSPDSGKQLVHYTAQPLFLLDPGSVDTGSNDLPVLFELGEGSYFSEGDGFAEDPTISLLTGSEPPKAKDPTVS
SPIB, sequence (Q01892 whole entry): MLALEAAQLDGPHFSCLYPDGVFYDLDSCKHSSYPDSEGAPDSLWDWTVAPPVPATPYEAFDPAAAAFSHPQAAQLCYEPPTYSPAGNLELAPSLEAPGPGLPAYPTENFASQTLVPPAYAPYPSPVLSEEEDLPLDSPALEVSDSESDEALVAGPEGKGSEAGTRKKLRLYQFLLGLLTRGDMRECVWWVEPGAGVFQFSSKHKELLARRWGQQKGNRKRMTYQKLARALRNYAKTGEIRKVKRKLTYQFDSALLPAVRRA

Turning to AAAAGG, the binding signal in experiment [1] is 1.1 fold enrichment (6-mer frequency, TF over GST control); in [2] it was 1.05 fold enrichment (6-mer frequency, TF over GST control); in [3], 1.25 fold enrichment (6-mer frequency, TF over GST control); in [4] it was 1.13 fold enrichment (6-mer frequency, TF over GST control); in [5], 1.1 fold enrichment (6-mer frequency, TF over GST control); in experiment [6], 1.1 fold enrichment (6-mer frequency, TF over GST control). Moreover, the binding signal in experiment [7] is 1.48 fold enrichment (6-mer frequency, TF over GST control); in [8], 1.1 fold enrichment (6-mer frequency, TF over GST control); in experiment [9], 1.06 fold enrichment (6-mer frequency, TF over GST control); in experiment [10] it was 1.17 fold enrichment (6-mer frequency, TF over GST control); in experiment [11], 1.05 fold enrichment (6-mer frequency, TF over GST control); in experiment [12], 1.18 fold enrichment (6-mer frequency, TF over GST control). Moreover, the binding signal is 1.1 fold enrichment (6-mer frequency, TF over GST control) in [13]; 1 fold enrichment (6-mer frequency, TF over GST control) in experiment [14]; 1.12 fold enrichment (6-mer frequency, TF over GST control) in experiment [15]; 1.2 fold enrichment (6-mer frequency, TF over GST control) in experiment [16]; 1.04 fold enrichment (6-mer frequency, TF over GST control) in experiment [17]; 1.19 fold enrichment (6-mer frequency, TF over GST control) in experiment [18].
